# Test results published in PubChem BioAssay (Tox21).
# Where “and” joins values, the source holds several entries; their conditions need not be identical. Equal entries are not always repeated. Results filed as inconclusive are left out. Entries that show only a call come without a potency. Where a structure was tested more than once in an assay, its records may differ in their call. Calls of active or inactive are those of the source. Unless noted, calls come from the whole dose curve; as a rule, active = well fitted curve in the direction sought with a large enough effect in the repeat runs; inconclusive = weak or mixed curves; inactive = no such curve, though single readings can be large; an effect the other way counts as inactive or inconclusive.
# Columns and labels:
# [1] = qHTS assay to identify small molecule antagonists of the thyroid receptor (TR) signaling pathway - cell viability counter screen (AID 743064); note: nearly all actives have a fitted effect of over 50% in size
# Method in brief: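 In-well cytotoxicity read by CellTiter-Fluor (30 min, 37 C) following 23.5 h exposure of GH3 cells bearing a TRE-luciferase sensor. Compounds were added alongside 1 nM (final) T3 to drive TR transactivation.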
# [2] = qHTS assay to identify small molecule antagonists of the thyroid receptor (TR) signaling pathway (AID 743065); note: series mostly up to about 70 µM; nearly all actives have a fitted effect of over 55% in size
# Method in brief: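 Antagonism measured as loss of luciferase signal in GH3 cells stably carrying a TRE-luciferase reporter, co-treated with compound and T3 (1 nM final) for 23.5 h at 37 C. Viability was read in the same well by CellTiter-Fluor.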
# [3] = test system: thyroid hormone receptor (rat, GH3 cells); test: qHTS assay to identify small molecule agonists of the thyroid receptor (TR) signaling pathway (AID 743066; calls by dose curve)
# [4] = biological target: Estrogen receptor (Homo sapiens) (UniProt P03372); test: qHTS assay to identify small molecule antagonists of the estrogen receptor alpha (ER-alpha) signaling pathway (AID 743069; active = well fitted curve in the direction sought with a large enough effect in the signal ratio in the repeat runs, not every such curve was filed as active; the % refers to the signal ratio)
# Method in brief: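 ER-alpha-UAS-bla GripTite HEK293 line; 2% charcoal-stripped FBS overnight; plated, 4 hr 37C/5% CO2; cpd in DMSO + 17beta-estradiol, 18 hr 37C; LiveBLAzer B/G FRET substrate 2 hr RT; fluorescence intensity.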
# [5] = qHTS assay to identify small molecule antagonists of the estrogen receptor alpha (ER-alpha) signaling pathway - cell viability counter screen (AID 743074; calls by dose curve;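 note: HEK293 cells carrying ER-alpha-UAS-bla reporter stimulated with 17beta-estradiol; nearly all actives have a fitted effect of over 45% in size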)
# [6] = biological target: Estrogen receptor (Homo sapiens) (UniProt P03372); test: qHTS assay to identify small molecule agonists of the estrogen receptor alpha (ER-alpha) signaling pathway (AID 743075; calls by dose curve;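 note: HEK293 GripTite cells with ER-alpha and UAS-driven beta-lactamase reporter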; note: potency is the fitted concentration of half-maximal effect)
# [7] = biological target: Estrogen receptor (Homo sapiens) (UniProt P03372); test: qHTS assay to identify small molecule agonists of the estrogen receptor alpha (ER-alpha) signaling pathway using the BG1 cell line (AID 743079); note: nearly all actives have a fitted effect of over 20% in size; note: potency is the fitted concentration of half-maximal effect
# [8] = qHTS assay to identify small molecule antagonists of the estrogen receptor alpha (ER-alpha) signaling pathway using the BG1 cell line (AID 743080; calls by dose curve;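 note: BG1 cells stimulated with 17beta-estradiol alongside compound; series mostly up to about 70 µM; nearly all actives have a fitted effect of over 25% in size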)
# Method in brief: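 Luciferase inhibition measured with ONE-Glo after 30 min at RT in BG1Luc4E2 cells given test compounds and 17beta-estradiol for 21.5 h at 37 C; CellTiter-Fluor viability read in the same wells beforehand.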
# [9] = qHTS assay to identify small molecule antagonists of the estrogen receptor alpha (ER-alpha) signaling pathway using the BG1 cell line - cell viability counter screen (AID 743081);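 note: compound given together with 17beta-estradiol as the ER stimulus; series mostly up to about 70 µM; nearly all actives have a fitted effect of over 45% in size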
# Aromatase (Homo sapiens) = Aromatase (Homo sapiens) (UniProt P11511); test: qHTS assay to identify aromatase inhibitors (AID 743083); note: series mostly up to about 70 µM; nearly all actives have a fitted effect of over 55% in size
# [10] = qHTS assay to identify aromatase inhibitors - cell viability counter screen (AID 743084);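 note: cells stimulated with testosterone during compound exposure; nearly all actives have a fitted effect of over 55% in size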
# [11] = biological target: Aryl hydrocarbon receptor (Homo sapiens) (UniProt P35869); test: qHTS assay to identify small molecule that activate the aryl hydrocarbon receptor (AhR) signaling pathway (AID 743085); note: nearly all actives have a fitted effect of over 15% in size; note: potency is the fitted concentration of half-maximal effect;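 for activation: HG2L7.5c1 human HepG2 liver cells with stably integrated DRE-driven firefly reporter; series mostly up to about 70 µM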
# Method in brief: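 Luminescence (ONE-Glo) from a dioxin-responsive-element luciferase reporter in HG2L7.5c1 HepG2 cells after 24 hr compound exposure at 37C; viability measured by CellTiter-Fluor fluorescence beforehand.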
# [12] = qHTS assay to identify small molecule that activate the aryl hydrocarbon receptor (AhR) signaling pathway - cell viability counter screen (AID 743086);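 note: HepG2 liver cells carrying the AhR DRE luciferase reporter; series mostly up to about 70 µM; nearly all actives have a fitted effect of over 45% in size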
# Method in brief: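 Cytotoxicity counter screen: CellTiter-Fluor signal (30 min, 37 C) in 4000 HepG2 cells/well carrying the DRE-luciferase reporter, following 24 h compound exposure at 37 C.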
# [13] = biological target: Peroxisome proliferator-activated receptor gamma (Homo sapiens) (UniProt P37231); test: qHTS assay to identify small molecule agonists of the peroxisome proliferator-activated receptor gamma (PPARg) signaling pathway (AID 743094; active = well fitted activation curve with a large enough effect in the signal ratio in the repeat runs, not every such curve was filed as active; the % refers to the signal ratio)
# Method in brief: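 Quantitative HTS agonist mode: stable HEK293H line with UAS-beta-lactamase reporter under PPARg control, 17 h compound exposure at 37C, fluorescence after 1 h FRET substrate loading at room temperature.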
# [14] = qHTS assay for small molecule agonists of the antioxidant response element (ARE) signaling pathway (AID 743202; active = well fitted activation curve with a large enough effect in the signal ratio in the repeat runs, not every such curve was filed as active; the % refers to the signal ratio)
# Method in brief: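 Quantitative high-throughput format in HepG2 cells bearing an integrated ARE-beta-lactamase reporter. Compound exposure lasted 16 h at 37 C, and fluorescence was read 2 h after adding LiveBLAzer B/G substrate at room temperature.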
# [15] = qHTS assay for small molecule agonists of the antioxidant response element (ARE) signaling pathway - cell viability counter screen (AID 743203; calls by dose curve; note: nearly all actives have a fitted effect of over 55% in size)
# Method in brief: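 Seeded at 2,000 cells/well, ARE-bla HepG2 cells were incubated 5 hrs before compound addition. After 16 hrs of treatment at 37C with 5% CO2, CellTiter-Glo reagent was added and luminescence read 30 min later.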
# [16] = qHTS assay for small molecule activators of the heat shock response signaling pathway - cell viability counter screen (AID 743209); note: nearly all actives have a fitted effect of over 50% in size
# Method in brief: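 First, HSE-bla HeLa cells were seeded at 1500 cells/well and kept overnight at 37 C. Next, compounds were pinned in and incubated 5 h. After the FRET substrate step, CellTiter-Glo was added and luminescence read 30 min later.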
# [17] = qHTS assay for small molecule activators of the heat shock response signaling pathway (AID 743210; active = well fitted activation curve with a large enough effect in the signal ratio in the repeat runs, with a control signal flat, not every such curve was filed as active; the % refers to the signal ratio;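 note: HeLa cells with beta-lactamase reporter driven by heat shock elements; series mostly up to about 63 µM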)
# Method in brief: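 HeLa HSE-bla cells, overnight plating; cpd in DMSO 5 h, 37 C; LiveBLAzer B/G FRET substrate 2.5 h RT; fluorescence intensity read.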
# [18] = biological target: Peroxisome proliferator-activated receptor gamma (Homo sapiens) (UniProt P37231); test: qHTS assay to identify small molecule antagonists of the peroxisome proliferator-activated receptor gamma (PPARg) signaling pathway (AID 743191; calls by dose curve; note: series mostly up to about 63 µM; nearly all actives have a fitted effect of over 30% in size)
# Method in brief: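 Beta-lactamase reporter under UAS control in HEK293H PPARg-bla cells; compound treatment 17 h at 37C. Read-out: fluorescence intensity after 1 h room-temperature incubation with LiveBLAzer B/G FRET substrate.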
# [19] = qHTS assay to identify small molecule antagonists of the peroxisome proliferator-activated receptor gamma (PPARg) signaling pathway - cell viability counter screen (AID 743194); note: nearly all actives have a fitted effect of over 55% in size
# Method in brief: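 Viability was measured as CellTiter-Glo luminescence in GeneBLAzer PPARg UAS-bla HEK293H cells. These cells had been exposed 17 h at 37 C to compounds together with rosiglitazone at 50 nM final, with the beta-lactamase readout taken in the same wells.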
# Estrogen receptor (Homo sapiens), sequence (P03372 whole entry, looked up): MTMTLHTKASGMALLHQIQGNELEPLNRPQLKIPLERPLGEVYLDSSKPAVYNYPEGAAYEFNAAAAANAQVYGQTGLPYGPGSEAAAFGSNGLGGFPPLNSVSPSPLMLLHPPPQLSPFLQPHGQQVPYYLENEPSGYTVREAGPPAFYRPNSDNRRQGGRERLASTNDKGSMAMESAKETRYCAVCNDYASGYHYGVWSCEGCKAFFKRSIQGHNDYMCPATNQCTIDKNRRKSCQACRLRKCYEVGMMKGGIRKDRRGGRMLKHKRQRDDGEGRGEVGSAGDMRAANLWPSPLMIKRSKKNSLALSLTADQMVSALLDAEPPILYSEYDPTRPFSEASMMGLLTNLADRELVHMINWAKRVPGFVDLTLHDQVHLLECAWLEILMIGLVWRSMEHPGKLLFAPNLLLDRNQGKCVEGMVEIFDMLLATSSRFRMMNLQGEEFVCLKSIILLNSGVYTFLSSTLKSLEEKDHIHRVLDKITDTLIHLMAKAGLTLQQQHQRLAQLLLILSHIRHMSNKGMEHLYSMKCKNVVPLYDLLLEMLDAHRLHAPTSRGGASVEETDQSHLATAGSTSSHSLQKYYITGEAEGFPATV
# Aromatase (Homo sapiens), sequence (P11511 whole entry, looked up): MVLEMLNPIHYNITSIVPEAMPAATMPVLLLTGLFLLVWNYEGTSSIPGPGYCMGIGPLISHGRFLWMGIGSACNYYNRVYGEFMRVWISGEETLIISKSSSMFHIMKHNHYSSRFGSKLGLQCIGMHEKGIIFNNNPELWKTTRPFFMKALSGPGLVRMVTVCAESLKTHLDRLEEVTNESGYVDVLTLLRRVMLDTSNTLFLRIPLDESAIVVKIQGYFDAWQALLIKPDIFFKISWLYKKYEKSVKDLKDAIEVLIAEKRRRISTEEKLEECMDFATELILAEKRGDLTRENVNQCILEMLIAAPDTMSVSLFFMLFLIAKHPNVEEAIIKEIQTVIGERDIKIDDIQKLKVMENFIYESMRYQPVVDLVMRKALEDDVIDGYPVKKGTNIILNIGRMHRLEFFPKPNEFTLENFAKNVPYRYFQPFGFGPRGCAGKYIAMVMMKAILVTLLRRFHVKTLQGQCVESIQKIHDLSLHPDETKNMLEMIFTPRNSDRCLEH
# Peroxisome proliferator-activated receptor gamma (Homo sapiens), sequence (P37231 whole entry, looked up): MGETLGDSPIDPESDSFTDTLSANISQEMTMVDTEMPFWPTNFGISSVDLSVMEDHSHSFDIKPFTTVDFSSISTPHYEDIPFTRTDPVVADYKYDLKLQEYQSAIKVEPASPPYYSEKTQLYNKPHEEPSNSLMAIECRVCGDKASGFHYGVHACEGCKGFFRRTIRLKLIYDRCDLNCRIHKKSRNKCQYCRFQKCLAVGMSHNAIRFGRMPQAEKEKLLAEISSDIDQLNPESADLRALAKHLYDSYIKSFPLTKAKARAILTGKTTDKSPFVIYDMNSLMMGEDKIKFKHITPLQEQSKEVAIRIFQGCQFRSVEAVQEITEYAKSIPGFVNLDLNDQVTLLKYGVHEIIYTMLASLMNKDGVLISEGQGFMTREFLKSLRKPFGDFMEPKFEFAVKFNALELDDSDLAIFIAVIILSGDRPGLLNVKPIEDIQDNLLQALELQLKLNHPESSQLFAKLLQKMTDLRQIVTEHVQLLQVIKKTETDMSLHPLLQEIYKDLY
# Aryl hydrocarbon receptor (Homo sapiens), sequence (P35869 whole entry, looked up): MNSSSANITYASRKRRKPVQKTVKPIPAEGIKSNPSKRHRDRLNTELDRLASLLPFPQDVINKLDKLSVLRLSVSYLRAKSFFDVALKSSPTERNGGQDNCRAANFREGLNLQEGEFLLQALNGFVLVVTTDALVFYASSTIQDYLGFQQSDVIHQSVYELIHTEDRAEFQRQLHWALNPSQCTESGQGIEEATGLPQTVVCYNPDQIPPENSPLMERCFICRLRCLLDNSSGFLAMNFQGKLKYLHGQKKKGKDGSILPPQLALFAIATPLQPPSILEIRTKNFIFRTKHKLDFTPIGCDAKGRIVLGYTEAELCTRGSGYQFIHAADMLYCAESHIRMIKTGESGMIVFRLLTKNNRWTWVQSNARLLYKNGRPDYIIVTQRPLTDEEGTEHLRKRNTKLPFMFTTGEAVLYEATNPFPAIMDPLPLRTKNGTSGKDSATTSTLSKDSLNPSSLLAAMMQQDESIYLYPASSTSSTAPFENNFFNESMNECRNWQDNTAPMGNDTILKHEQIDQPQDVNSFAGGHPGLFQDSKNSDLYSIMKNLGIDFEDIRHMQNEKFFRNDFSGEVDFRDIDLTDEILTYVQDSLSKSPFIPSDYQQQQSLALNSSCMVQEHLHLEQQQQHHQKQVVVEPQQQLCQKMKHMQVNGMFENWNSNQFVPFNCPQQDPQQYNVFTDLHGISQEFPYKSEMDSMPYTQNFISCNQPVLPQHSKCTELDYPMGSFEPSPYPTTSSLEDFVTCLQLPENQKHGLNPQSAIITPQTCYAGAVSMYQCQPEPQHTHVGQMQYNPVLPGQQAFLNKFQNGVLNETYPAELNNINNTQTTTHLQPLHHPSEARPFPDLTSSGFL
SMILES,Potency [1],Potency [2],outcome [3],Potency [4],outcome [5],Potency [6],Potency [7],outcome [8],Potency [9],Potency (Aromatase (Homo sapiens)),Potency [10],Potency [11],Potency [12],outcome [13],Potency [14],Potency [15],outcome [16],outcome [17],outcome [18],outcome [19]
CCNc1cccc(C)c1,inactive,inactive,inactive,inactive,inactive,inactive,inactive,inactive,inactive,inactive,inactive,inactive,inactive,inactive,inactive,inactive,inactive,inactive,,
CC(=O)OCCOC(C)=O,inactive,inactive,inactive,inactive,inactive,inactive,inactive,inactive,inactive,inactive,inactive,inactive,inactive,inactive,inactive,inactive,inactive,inactive,inactive,inactive
CC(C)OC(=O)COc1ccc(Cl)cc1Cl,inactive,inactive,inactive,inactive,inactive,inactive,inactive,inactive,inactive,inactive,inactive,inactive,inactive,inactive,inactive,inactive,inactive,inactive,inactive,inactive
CCOCC(=O)O,inactive,inactive,inactive,inactive,inactive,inactive,inactive,inactive,inactive,inactive,inactive,inactive,inactive,inactive,inactive,inactive,inactive,inactive,inactive,inactive
CCCCCCCCCCO,inactive,inactive,inactive,inactive,inactive,inactive,inactive,inactive,inactive,inactive,inactive,inactive,inactive,inactive,inactive,inactive,inactive,inactive,,inactive
C=C(C)C(=O)OCC(C)C,inactive,inactive,inactive,inactive,inactive,inactive,inactive,inactive,inactive,inactive,inactive,inactive,inactive,inactive,inactive,inactive,inactive,inactive,inactive,inactive
COc1ccc([N+](=O)[O-])cc1N,inactive,inactive,inactive,inactive,inactive,inactive,inactive,inactive,inactive,inactive,inactive,,inactive,inactive,inactive,inactive,inactive,inactive,inactive,
O=C(OCC1CCC2OC2C1)C1CCC2OC2C1 (stereo not given),inactive,inactive,inactive,inactive,inactive,inactive,inactive,inactive,inactive,inactive,inactive,inactive,inactive,inactive,inactive,inactive,inactive,inactive,,
CC(CCO)CC(C)(C)C (stereo not given),inactive,inactive,inactive,inactive,inactive,inactive,inactive,inactive,inactive,inactive,inactive,inactive,inactive,inactive,inactive,inactive,inactive,inactive,,
CCCCC(C=O)CC (stereo not given),inactive,inactive,inactive,inactive,inactive,inactive,inactive,inactive,inactive,inactive,inactive,,inactive,inactive,inactive,inactive,inactive,,inactive,inactive
O=c1[nH]cnc2[nH]ncc12,inactive,inactive,inactive,inactive,inactive,inactive,inactive,inactive,inactive,inactive,inactive,inactive,inactive,inactive,inactive,inactive,inactive,inactive,,inactive
CCNC(=S)NCC,inactive,inactive,inactive,inactive,inactive,inactive,inactive and 54.5 µM (active),inactive,inactive,inactive,inactive,,inactive,inactive,inactive,inactive,inactive,inactive,inactive,inactive
C=CC(C)CCCC(C)(C)O (stereo not given),inactive,inactive,inactive,inactive,inactive,inactive,inactive,inactive,inactive,inactive,inactive,inactive,inactive,inactive,inactive,inactive,inactive,,,
CC(C)c1cccc(C(C)C)c1,inactive,inactive,inactive,inactive,inactive,inactive,inactive,inactive,inactive,inactive,inactive,inactive,inactive,inactive,inactive,inactive,inactive,inactive,inactive,inactive
CCCCCC(=O)O,inactive,inactive,inactive,inactive,inactive,inactive,inactive,inactive,inactive,inactive,inactive,inactive,inactive,inactive,inactive,inactive,inactive,inactive,,inactive
O=C1CCCC1,inactive,inactive,inactive,inactive,inactive,inactive,inactive,inactive,inactive,inactive,inactive,,inactive,inactive,inactive,inactive,inactive,inactive,inactive,

SMILES,Potency [1],Potency [2],outcome [3],Potency [4],outcome [5],Potency [6],Potency [7],outcome [8],Potency [9],Potency (Aromatase (Homo sapiens)),Potency [10],Potency [11],Potency [12],outcome [13],Potency [14],Potency [15],outcome [16],outcome [17],outcome [18],outcome [19]
CCCCCCCCCCCCCCCCO,inactive,inactive,inactive,inactive,inactive,inactive,inactive,inactive,inactive,inactive,inactive,,inactive,inactive,,inactive,inactive,inactive,inactive,inactive
c1ccc2c(c1)Cc1ccccc1-2,inactive,inactive,inactive,inactive,inactive,inactive,inactive,inactive,inactive,inactive,inactive,inactive,inactive,inactive,inactive,inactive,inactive,inactive,,
CC1(C)CC(N)CC(C)(CN)C1 (stereo not given),inactive,inactive,inactive,inactive,inactive,inactive,inactive,inactive,inactive,inactive,inactive,,inactive,inactive,inactive,inactive,inactive,inactive,inactive,inactive
Brc1ccc(Br)c(Br)c1,inactive,inactive,inactive,inactive,inactive,inactive,inactive,inactive,inactive,inactive,inactive,inactive,inactive,inactive,inactive,inactive,inactive,inactive,inactive,inactive
CC1(C)NC(=O)NC1=O,inactive,inactive,inactive,inactive,inactive,inactive,inactive,inactive,inactive,inactive,inactive,inactive,inactive,inactive,inactive,inactive,inactive,inactive,inactive,inactive
CCCCCCCCCCCC(=O)OC,inactive,inactive,inactive,inactive,inactive,inactive,inactive,inactive,inactive,inactive,inactive,inactive,inactive,inactive,inactive,inactive,inactive,inactive,,inactive
CCCCCCCO,inactive,inactive,inactive,inactive,inactive,inactive,inactive,inactive,inactive,inactive,inactive,,inactive,inactive,inactive,inactive,inactive,inactive,,inactive
CC1(C)S[C@@H]2[C@H](NC(=O)COc3ccccc3)C(=O)N2[C@H]1C(=O)O,inactive,inactive,inactive,inactive,inactive,inactive,inactive,inactive,inactive,inactive,inactive,inactive,inactive,inactive,inactive,inactive,inactive,inactive,inactive,
C[Si]1(C)O[Si](C)(C)O[Si](C)(C)O[Si](C)(C)O1,inactive,inactive,inactive,inactive,inactive,inactive,inactive,inactive,inactive,inactive,inactive,inactive,inactive,inactive,inactive,inactive,inactive,inactive,,
Nc1nc(N)nc(-c2ccccc2)n1,inactive,inactive,inactive,inactive,inactive,inactive,inactive and 34.4 µM (active),inactive,inactive,inactive,inactive,,inactive,inactive,inactive,inactive,inactive,inactive,inactive,inactive
CNC(=S)N(C)C,inactive,inactive,inactive,inactive,inactive,inactive,inactive,inactive,inactive,inactive,inactive,,inactive,inactive,inactive,inactive,inactive,inactive,inactive,inactive
OCc1ccccc1,inactive,inactive,inactive,inactive,inactive,inactive,inactive,inactive,inactive,inactive,inactive,inactive,inactive,inactive,inactive,inactive,inactive,inactive,inactive,
O=C(O)c1cc2ccccc2cc1O,inactive,inactive,inactive,inactive,inactive,inactive and 49 µM [activator] (active),54.1 µM (active) and 48.6 µM (active),inactive,inactive,inactive,inactive,60.7 µM (active) and 30.6 µM (active),inactive,inactive,inactive,inactive,inactive,,inactive,inactive
CC(=O)Oc1ccc(C)cc1,inactive,inactive,inactive,inactive,inactive,inactive,inactive,inactive,inactive,inactive,inactive,inactive,inactive,inactive,inactive,inactive,inactive,inactive,inactive,inactive
CC(=O)CC(C)(C)O,inactive,inactive,inactive,inactive,inactive,inactive,inactive,inactive,inactive,inactive,inactive,,inactive,inactive,inactive,inactive,inactive,inactive,inactive,inactive
